ELG1 DNA repair: blocks ELG1-dependent DNA repair in HEK293T cells; actives 2.3% (n = 330,000); HEK293T ELG1-luciferase reporter, luminescence, 16 h; DNA damage induced by 5-fluorouridine; AID 504467; Potency, µM (series often up to 46.1 µM), inactives show at the highest dose activity change, negative = inhibition, usual class: inhibitors; note: % is set by controls: 0 for no effect and ±100 for the full control effect; nearly all actives have a fitted effect of over 55% in size
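In this reporter screen, reduction of luminescence relative to DMSO vehicle indicated activity. Compounds and 5-fluorouridine were added together to 2,000 cells per well, incubated for 16 hr at 37 °C, then developed with ONE-Glo.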
MCF10A rereplic: induces DNA re-replication in MCF 10a normal breast cells. MCF 10A DNA re-replication, Hoechst nuclear intensity, 48 h. Potency, µM (series often up to 46.1 µM), for inactives: at the highest dose activity, positive = re-replication, usual class: activators. actives 2.9% (n = 350,000). AID 624296; note: % of control where 0% means no effect; nearly all actives have a fitted effect of over 50% in size
KB-3-1 cytotox: kills parental KB-3-1 adenocarcinoma cells; KB-3-1 viability, CellTiter-Glo ATP luminescence, 72 h; actives 1.4% (n = 400,000); Potency, µM (series often up to 46.1 µM), actives largely listed as cytotoxic; note: % is set by controls: 0 for no effect and ±100 for the full control effect; nearly all actives have a fitted effect of over 60% in size
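Parental KB-3-1 adenocarcinoma cells in phenol-red-free DMEM with 10% FBS were pin-treated with compounds at several concentrations, incubated 72 h at 37 °C, and viability read by CellTiter-Glo luminescence; concentration-effect curves were fitted after normalization.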
SW480 rerep: induces DNA re-replication in SW480 colon adenocarcinoma cells | SW480 DNA re-replication, Hoechst DNA content imaging, 48 h | Potency, µM (titrated, usually from 46.1 µM), for inactives: at the highest dose re-replication activation, actives largely listed as activators | actives 1.8% (n = 340,000); note: % of control where 0% means no effect; nearly all actives have a fitted effect of over 55% in size
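Treated cells incubate 48 hr (37 C, 5% CO2), are stained 40 min with Hoechst, and nuclear fluorescence is enumerated; a rise in nuclei with high DNA signal marks re-replication.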
KB-V1 MDR tox: kills drug-selected multidrug resistant KB-V1 cells | KB-V1 MDR cells viability, CellTiter-Glo, 72 h | Potency, µM (doses to about 46.1 µM), hits mostly cytotoxic | actives 3.4% (n = 400,000); note: % is set by controls: 0 for no effect and ±100 for the full control effect; nearly all actives have a fitted effect of over 60% in size
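Cytotoxicity toward P-gp-expressing KB-V1 cells was determined as loss of CellTiter-Glo luminescence after 72 h at 37 degrees C. Compounds were tested in quantitative HTS format across a concentration range, with curves fitted to normalized data.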
Active calls of the source: *; i = inactive; ? = inconclusive; . = not tested or not shown; [ ] = another dose, or the depositor's remark. An excerpt weighted towards active compounds, which were near 8.1% of everything screened. Calls come from the whole dose curve; as a rule, active = well fitted curve in the direction sought with a large enough effect; inconclusive = small, poorly fitted or top-dose-only effect, or another doubt; inactive = no such curve, though single readings can be large; an effect the other way counts as inactive or inconclusive. Potency is the fitted concentration of half-maximal effect.

SMILES	ELG1 DNA repair	MCF10A rereplic	KB-3-1 cytotox	SW480 rerep	KB-V1 MDR tox
Cc1ccc(C)c2c1cc(C)c1nnc(SCC(=O)Nc3nc4c(s3)CCCC4)n12	?	20.6µM*	i	1.8%	i
CCN1CCN(c2cc(C)c3cc(NC(=S)N4CCC5(CC4)OCCO5)ccc3n2)CC1	-0.2%	-5.7%	?	-6.9%	i
CCOC(=O)/C(N=Nc1ccc(C(=O)O)cc1[N+](=O)[O-])=C(\C)O	7.5%	3.66µM*	i	-66.5%	i
O=C(CSc1nc2ccccc2s1)N/N=C/c1ccc(C(=O)O)cc1	16.0%	-1.0%	i	-2.6%	?
Cn1c(=O)c(C(=O)NC2CCCCCCC2)c(O)c2ccccc21	6.6%	0.1%	i	-1.9%	20.6µM*
Cc1ccc(-n2cnc3c(sc4nccc(N(C)C)c43)c2=O)cc1	10µM*	9.6%	i	-7.4%	?
CCCc1cc(=O)oc2c(C)c(OCC(=O)N3CCC(C(=O)O)(c4ccccc4)CC3)ccc12	11.0%	?	i	-3.9%	i
COc1ccc(C2Cc3ccccc3C(=O)O2)cc1 (stereo not given)	30.0%	-2.8%	i	20.6µM*	?
CCOC(=O)c1c(C)nc2c(C)cccn12	1.5%	-4.1%	i	-1.0%	i
Cc1cc(-c2ccc(N=Nc3c(S(=O)(=O)O)cc4cc(S(=O)(=O)O)cc(N)c4c3O)c(C)c2)ccc1N=Nc1c(S(=O)(=O)O)cc2cc(S(=O)(=O)O)cc(N)c2c1O	7.3µM*	-16.0%	.	-13.7%	.
Cc1ccc(C2=NN(C(=O)CSc3nccn3C)C(c3ccco3)C2)cc1 (stereo not given)	?	?	?	11.6µM*	9.2µM*
CC(C)(C)c1cc(-c2ccccc2)no1	?	-5.8%	i	-6.6%	i
CC[N+](CC)(CCO)CCCN1C(=O)C2CC=C(Cl)CC2C1=O (stereo not given)	3.7%	-0.8%	i	-4.8%	i
Cc1ccc(/C=C/C(=O)c2cc(Br)ccc2OC(=O)c2ccco2)cc1	?	16.4µM*	i	?	?
CC(NCC1(N2CCOCC2)CCCCC1)C(=O)N1CCc2ccccc21 (stereo not given)	-5.3%	0.7%	i	-3.4%	i
O=[N+]([O-])c1ccc(O)c(/C=N/Nc2ccccn2)c1	?	?	?	1.3µM*	i
O=C1NC(=S)S/C1=C/c1ccc(Oc2cnccn2)cc1	8.0%	-18.7%	i	9.2%	i
CC(C)CC(NC(=O)C(COC(C)(C)C)NC(=O)C(Cc1ccc(O)cc1)NC(=O)C(CO)NC(=O)C(Cc1c[nH]c2ccccc12)NC(=O)C(Cc1cnc[nH]1)NC(=O)C1CCC(=O)N1)C(=O)NC(CCCN=C(N)N)C(=O)N1CCCC1C(=O)NNC(N)=O (stereo not given)	.	-4.2%	.	-0.1%	.
Cc1cc(N2CCOCC2)nc2ccc(NC(=S)N3CCN(c4ccccc4)CC3)cc12	13.1%	210.9%	?	?	i
CCOC(=O)c1nc(Nc2ccc(N3CCC(C)CC3)cc2)c2ccccc2n1	5.8µM*	14.4%	i	-18.3%	i
O=c1c2[nH]c3ccccc3c2ncn1C1CCCCC1	?	8.7%	i	4.7%	i
CC1=CC2=NC(=O)/C(=C\c3ccc(-c4cccc(Cl)c4)o3)C(=N)N2O1	?	13.8%	4.11µM*	17.6%	?
COC(=O)c1cccc(NC(=O)NC(=O)c2ccc(Cl)cc2)c1	?	6.2%	i	18.4µM*	i
COc1cc(Br)cc(CN2CCN(C/C=C/c3ccccc3)CC2)c1O	?	21.2%	i	2.0%	i
O=C(CN1CCN(c2ccccn2)CC1)N1c2ccccc2CCc2ccccc21	?	14.1%	i	10.8%	5.8µM*
SMILES	ELG1 DNA repair	MCF10A rereplic	KB-3-1 cytotox	SW480 rerep	KB-V1 MDR tox
CCCCC(CC)CN=C(N)NC(N)=NCCCCCCN=C(N)NC(N)=NCC(CC)CCCC (stereo not given)	?	11.9µM*	?	?	?
Cn1c(NCCCN2CCOCC2)nc2c1c(=O)n(Cc1ccc(Cl)cc1)c(=O)n2C	-11.9%	18.8%	i	-0.9%	18.4µM*
COc1ccccc1CN(C)CC(=O)Nc1ccc(Cl)cc1F	?	1.16µM*	i	-60.3%	i
COc1ccc(OC)c(CCNC(=O)CS(=O)(=O)Cc2nc(-c3ccc(C)cc3)oc2C)c1	?	16.5%	i	-7.7%	?
COc1cccc(/C=N/NC(=O)c2cc3c(OC)cccc3[nH]2)c1OC	-27.5%	?	i	-3.7%	?
Cc1c(Cc2ccccc2)sc(NC(=O)/C=C/c2cccc3ccccc23)c1C(N)=O	?	2.31µM*	9.2µM*	?	?
COCCn1c(SCC(=O)c2c(N)n(C3CC3)c(=O)[nH]c2=O)nnc1-c1ccc(Cl)cc1	10.3%	-6.0%	i	-6.0%	?
COC(=O)c1ccccc1S(=O)(=O)N1CCC(c2nc3ccccc3o2)CC1	?	8.7%	i	-6.2%	11.6µM*
COc1ccc(NC(=O)c2c(-c3ccccc3Cl)noc2C)c(OC)c1	18.4µM*	6.5%	i	-1.1%	i
CCNC(=S)N(Cc1ccccc1)Cc1nc2ccccc2c(=O)[nH]1	-9.1%	-0.6%	i	-38.4%	20.6µM*
CCC(C(=O)O)n1cnc2scc(-c3ccc(C)c(C)c3)c2c1=O (stereo not given)	0.1%	5.8%	i	1.6%	i
CCn1c(CNc2ccc(Cl)cc2)nnc1SCC(=O)OC1CCCCC1	-27.3%	12.6µM*	i	2.4%	i
CC(C)(C)C(=O)N1CCN(c2ccc(NC(=O)c3ccc4c(c3)OCCO4)cc2)CC1	16.4µM*	?	?	-18.7%	?
COc1ccc2oc(=O)c(-c3cn4ccc(C)cc4n3)cc2c1	?	14.6µM*	i	?	i
CCN(CC)C(=O)Cn1c(=O)c2ccccc2n2c(=S)sc(-c3cccc(C)c3)c12	5.3%	1.2%	i	-95.3%	2.91µM*
COCCCNC(=S)N(Cc1ccccc1)Cc1nc2ccccc2c(=O)[nH]1	-14.6%	-4.8%	i	-0.4%	i
CC(=Nc1ccccc1)c1sc2ccccc2c1O	?	?	i	12.4%	20.6µM*
COCCn1c(SCC(=O)Nc2ccc(S(=O)(=O)N(C)C)cc2)nc2ccccc21	14.6µM*	0.1%	i	-1.7%	i
CSc1ccccc1NC(=O)c1ccccc1N(C)S(C)(=O)=O	11.7%	-2.1%	i	-1.0%	i
N#Cc1c([N+](=O)[O-])cc([N+](=O)[O-])cc1S(=O)(=O)Cc1ccccc1	15.8µM*	?	23.1µM*	5.17µM*	?
CCc1ccc(N/C(N)=N/c2nc(CSc3ccccn3)cc(=O)[nH]2)cc1	23.1µM*	?	?	?	?
